Screening results from PubChem BioAssay.
Rows were chosen to be rich in hits. Some 2.1% of all compounds tested hit in one or more screens of this group.
Giardia killer: Small Molecules that selectively kill Giardia lamblia: qHTS; Giardia lamblia trophozoite viability; activity change, % at 7.66 µM, hits read low; 0.15% of 340,000 active; in the data active = activity change below about -80%; inconclusive = between about -30% and that limit;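 also: parasites exposed to compound for two days anaerobically before the ATP read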
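ATP-content bioluminescence gauges trophozoite survival. Cells (100/well) receive compound and incubate anaerobically for 48 hrs at 37 deg C; detection reagent follows for 15-30 min at room temperature.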
p53 reactivation: qHTS assay for re-activators of p53 using a Luc reporter; H1299 p53-A138V BP100-luciferase reporter, luminescence, 24 h; Potency, µM (top dose mostly 92.2 µM), most hits filed as activators; 0.063% of 320,000 active; AID 504706, 2011; also: nearly all actives have a fitted effect of over 45% in size
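H1299 (p53-null), stable ts p53-A138V + BP100-Luc; 1000 cells/well, Opti-MEM/10% FBS; cpd 4 pt, 1:5; 24 h, 37 deg C, 5% CO2; detection reagent 10 min RT; luminescence.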
B2AR arrestin: qHTS assay of beta-arrestin-biased ligands of beta2-adrenergic receptor | Beta-2 adrenergic receptor (Homo sapiens), P07550 | beta-arrestin recruitment to beta2AR, cell-based reporter | Potency, µM (series often up to 46.1 µM), usual class: activators | 0.02% of 330,000 active; also: nearly all actives have a fitted effect of over 65% in size
Target sequence (P07550 whole entry, looked up): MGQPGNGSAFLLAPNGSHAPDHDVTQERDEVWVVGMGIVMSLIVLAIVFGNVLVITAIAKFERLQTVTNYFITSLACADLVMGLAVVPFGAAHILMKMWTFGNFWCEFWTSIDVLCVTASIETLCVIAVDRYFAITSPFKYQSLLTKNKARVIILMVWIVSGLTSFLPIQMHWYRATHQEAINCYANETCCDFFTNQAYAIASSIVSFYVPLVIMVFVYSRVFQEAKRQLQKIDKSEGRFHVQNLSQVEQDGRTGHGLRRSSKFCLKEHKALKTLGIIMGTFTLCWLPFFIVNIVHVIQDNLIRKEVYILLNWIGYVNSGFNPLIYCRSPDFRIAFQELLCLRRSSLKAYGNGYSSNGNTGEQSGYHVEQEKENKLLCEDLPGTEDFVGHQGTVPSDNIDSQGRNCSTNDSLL
uPA surface inh: qHTS for Inhibitors of Cell Surface uPA Generation; cell surface uPA generation assay, qHTS; Potency, µM (doses to about 38.3 µM), hits mostly inhibitors; 0.31% of 330,000 active; active = well fitted inhibition curve with a large enough effect; inconclusive = small, poorly fitted or top-dose-only effect; inactive = no such curve, though single readings can be large or run the other way; tested in mouse RAW 264.7 cells; also: nearly all actives have a fitted effect of over 55% in size
ClpP mod: qHTS Assay for Activators of ClpP. ATP-dependent Clp protease proteolytic subunit (Bacillus subtilis (strain 168)), P80244. purified B. subtilis ClpP, FRET peptide cleavage, 20 min. Potency, µM (doses to about 57.5 µM). 1.9% of 340,000 active. AID 651965, 2013; active = well fitted falling curve with a large enough effect; inconclusive = small, poorly fitted or top-dose-only effect; inactive = no such curve, though single readings can be large or run the other way; also: the source files actives as falling curves though it sought activators and does not explain the sign; nearly all actives have a fitted effect of over 65% in size
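Purified B. subtilis ClpP, 10 microg/mL final in Tris/HCl pH8 with KCl, BSA, glycerol and Tween-20, cleaved an Abz/nitrotyrosine-quenched decapeptide. Fluorescence (ex 320, em 430) was read at 0 and 20 min at room temperature. Delta was normalized to 5.8 microM ADEP and DMSO/no-enzyme controls.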
Mito fusion act: qHTS Assay for Small Molecule Inhibitors of Mitochondrial Division or Activators of Mitochondrial Fusion; S. cerevisiae fusion-defective mutant growth rescue, CellTiterGlo 48 h; Potency, µM (doses to about 46.1 µM), hits mostly activators; 0.23% of 320,000 active; also: nearly all actives have a fitted effect of over 45% in size
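S. cerevisiae fusion-defective temperature-sensitive mutants (e.g. fzo1-1, mgm1-5) grown 48 h at 37C in YPEG (ethanol/glycerol non-fermentable) medium with 23 nl compound per well; growth rescue read as CellTiterGlo luminescence.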
Large screens that a line does not name were inactive. Unless noted, calls follow the shape of the dose curve; as a rule, active = well fitted curve in the direction sought with a large enough effect; inconclusive = small, poorly fitted or top-dose-only effect, or another doubt; inactive = no such curve, though single readings can be large; an effect the other way counts as inactive or inconclusive.

Cc1cccc2nc(-c3ccccc3)c(-c3ccc(CN4CCC(n5c(=O)[nH]c6ccccc65)CC4)cc3)nc12	ClpP mod 25µM (no result: Giardia killer, p53 reactivation, B2AR arrestin, uPA surface inh, Mito fusion act)
COCC1CCCN(C(=O)c2cc(COc3ccc4ncccc4c3)on2)C1 (configuration not stated)	uPA surface inh inconclusive
COc1cc([C@@H]2c3cc4c(c(O)c3C[C@H]3COC(=O)[C@@H]32)OCO4)cc(OC)c1OC	none (no result: p53 reactivation, B2AR arrestin, uPA surface inh, Mito fusion act)
CCN1CCN(C(=O)COc2ccc3c(c2)C(=O)CC2(CCN(C(C)=O)CC2)O3)CC1	ClpP mod 32µM
CCOC(=O)c1cccc(NC(=O)c2cnc(N3CCCCC3)c3ccccc23)c1	ClpP mod 28µM (no result: Giardia killer, p53 reactivation, B2AR arrestin, uPA surface inh, Mito fusion act)
O=C1CC=C2C3CC4N(CCC45c4cc(O)c(O)cc4N1C25)CC3=CCBr (configuration not stated)	ClpP mod 35µM (no result: p53 reactivation, B2AR arrestin, Mito fusion act)
C[C@@]12CC[C@@H](c3cc4c(cc3C1)OCO4)N2c1ccccc1	none (no result: Giardia killer, p53 reactivation, B2AR arrestin, uPA surface inh, Mito fusion act)
O=C1C=C(c2ccc3ncccc3c2)C[C@@H](c2ccc(Cl)cc2)C1	uPA surface inh inconclusive, Mito fusion act inconclusive
Cc1ccc(C2CC(=O)C(C=NCCN3CCN(C(=O)Cc4ccccc4)CC3)=C(O)C2)cc1 (configuration not stated)	ClpP mod 32µM
O=C1CC=C2C3CC4N(CCC45c4ccccc4N1C25)CC3=CCO (configuration not stated)	none (no result: p53 reactivation, B2AR arrestin, Mito fusion act)
O=S(=O)(c1cc(Cl)cc(Cl)c1)N1Cc2cc(-c3cccc(F)c3)ccc2-n2nncc2C1	none (no result: Giardia killer, p53 reactivation, B2AR arrestin, uPA surface inh, Mito fusion act)
Cc1ccc(C(=O)Nc2ncc([N+](=O)[O-])s2)cc1	Giardia killer -86, uPA surface inh inconclusive (no result: p53 reactivation)
COc1ccc(-n2c(=O)[nH]c3ccccc3c2=O)c(OC)c1	none
CC(=O)C1C2c3ccccc3OC1(C)N=c1s/c(=C/c3cn(C)nc3C)c(=O)n12 (configuration not stated)	none
CCN(CC)C(=O)c1ccc(NC(=O)CCn2nc(-c3ccc(Cl)cc3)c3ccccc3c2=O)cc1	none (no result: Giardia killer, p53 reactivation, B2AR arrestin, uPA surface inh, Mito fusion act)
CC(C)c1ccc(NC(=O)c2ccc3c(c2)C(=O)N(Cc2cccnc2)C3=O)cc1	uPA surface inh inconclusive
O=C(COc1cc(Cl)ccc1Cl)Nc1ccc(Cl)cc1C(=O)c1ccccc1	none (no result: Giardia killer, p53 reactivation, B2AR arrestin, uPA surface inh, Mito fusion act)
CCOC(=O)[C@]12Cc3cc4c(cc3[C@H]1N(Cc1ccccc1)C(=O)c1ccccc12)OCO4	uPA surface inh 13µM (no result: p53 reactivation, B2AR arrestin, Mito fusion act)
COc1ccc([C@H]2CC(=O)C=C(c3c(OC)cccc3OC)C2)cc1	uPA surface inh 2.2µM
Oc1ccc2c3c1O[C@H]1[C@@H](O)CC[C@@]4(O)C(C2)N(CC2CCC2)CCC314 (some centres not stated)	none (no result: Giardia killer, p53 reactivation, B2AR arrestin, uPA surface inh, Mito fusion act)
COc1ccc(-c2nc(C(N)=O)c3[nH]c(=O)n(-c4ccccc4OC)c3n2)c(OC)c1	uPA surface inh 11µM
CC(O)C1C=CC=CC(=O)OC2CC3OC4C5OC5(C)C(O)CC4(COC(=O)C(O)C(C)CCO1)C2(C)C31CO1 (configuration not stated)	ClpP mod 32µM (no result: p53 reactivation, B2AR arrestin, Mito fusion act)
NC(N)=N/N=C/c1ccc(N2CCOCC2)cc1	uPA surface inh 7.9µM
O=[N+]([O-])c1cc(C(F)(F)F)c(Cl)c([N+](=O)[O-])c1Nc1ncc(C(F)(F)F)cc1Cl	none (no result: Giardia killer, p53 reactivation, B2AR arrestin, uPA surface inh, Mito fusion act)
O=C1CSC(=S)N1Cc1cccs1	uPA surface inh inconclusive (no result: p53 reactivation, B2AR arrestin, Mito fusion act)
Cc1ccc(/C=C/C(=O)C2C(=O)c3ccccc3C2=O)cc1	Giardia killer -86, p53 reactivation inconclusive, uPA surface inh inconclusive
Fc1cccc(-c2ccc3c(c2)CN(c2cccc(Cl)c2)Cc2cnnn2-3)c1	ClpP mod 32µM (no result: Giardia killer, p53 reactivation, B2AR arrestin, uPA surface inh, Mito fusion act)
Cc1cccc(CN2CCN(C(=O)Cc3ccccc3)CC2)c1	none (no result: p53 reactivation, ClpP mod)
COC(=O)C1C2c3ccccc3OC1(C)N=c1s/c(=C/c3cnn(C)c3)c(=O)n12 (configuration not stated)	Mito fusion act 13µM
c1ccc2sc(NC3=NCCN3)nc2c1	p53 reactivation inconclusive, Mito fusion act 3.2µM
